Compounds with a hit are over-represented: about 5.4% of the library has one in this group of screens.
Mdm2-MdmX inh – inhibitors of human Mdm2/MdmX interaction; AID 485346; SaOS-2 split-luciferase Mdm2/MdmX complementation, luminescence; inhibition, % at 8 µM; O15151+Q00987; hit rate 3% among 330,000;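 active means inhibition of at least 50% at 8 µM in the primary screen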
Target sequence (O15151 whole entry, looked up): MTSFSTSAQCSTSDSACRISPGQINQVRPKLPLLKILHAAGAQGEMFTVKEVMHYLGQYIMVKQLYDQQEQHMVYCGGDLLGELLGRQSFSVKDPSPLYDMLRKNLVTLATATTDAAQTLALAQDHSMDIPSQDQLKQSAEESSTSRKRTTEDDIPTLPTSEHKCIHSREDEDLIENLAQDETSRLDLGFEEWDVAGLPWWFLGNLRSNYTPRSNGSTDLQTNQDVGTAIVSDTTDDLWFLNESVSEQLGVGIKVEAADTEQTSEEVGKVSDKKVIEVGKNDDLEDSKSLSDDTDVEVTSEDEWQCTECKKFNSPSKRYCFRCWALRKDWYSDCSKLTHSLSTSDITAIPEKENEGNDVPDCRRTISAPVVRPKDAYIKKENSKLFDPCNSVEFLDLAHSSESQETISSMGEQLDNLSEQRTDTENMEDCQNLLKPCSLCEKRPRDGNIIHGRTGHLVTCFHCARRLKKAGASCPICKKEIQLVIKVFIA
Target sequence (Q00987 whole entry, looked up): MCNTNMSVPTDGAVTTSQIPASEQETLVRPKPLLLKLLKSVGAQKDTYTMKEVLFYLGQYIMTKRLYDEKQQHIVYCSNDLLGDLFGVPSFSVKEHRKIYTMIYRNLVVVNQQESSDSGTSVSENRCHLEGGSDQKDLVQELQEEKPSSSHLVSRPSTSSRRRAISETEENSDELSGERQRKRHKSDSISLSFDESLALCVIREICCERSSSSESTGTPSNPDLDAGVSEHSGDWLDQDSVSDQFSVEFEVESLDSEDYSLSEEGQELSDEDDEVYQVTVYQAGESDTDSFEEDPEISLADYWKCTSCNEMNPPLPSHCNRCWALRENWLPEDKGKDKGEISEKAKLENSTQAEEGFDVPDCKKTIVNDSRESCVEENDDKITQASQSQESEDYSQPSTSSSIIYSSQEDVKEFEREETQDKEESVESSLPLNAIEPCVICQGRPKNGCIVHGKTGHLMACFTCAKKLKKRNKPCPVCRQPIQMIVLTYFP
MPTP inh – inhibitors of mitochondrial permeability transition pore; isolated mouse mitochondria, Ca2+ swelling absorbance, 30 min; inhibition, % at 10 µM; hit rate 1.4% among 360,000;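 active means inhibition of 50% or more, scaled per plate between neutral and stimulator controls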
Calb FLC – C. albicans growth modulation with fluconazole; C. albicans CaCi-2 (fluconazole-resistant clinical isolate) + fluconazole, Alamar Blue growth, 48 h; hit rate 0.57% among 300,000; growth inhibition, % (test concentration not listed); AID 1979;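 active means growth inhibition above about 58% in most replicates, limit read from the data, passing the limit was not always enough; inconclusive means exactly half the replicates above a set limit; inactive means most replicates below a set limit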;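 further: all wells also contain fluconazole at 8 µg/ml as a sub-toxic cotreatment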
Beta apoptosis – beta cell apoptosis inhibition; INS-1E cytokine-induced death, ATP luminescence, 48 h; percent of positive-control rescue, neutral wells zero; AID 435005; protection from apoptosis, % (no concentration beside the values); hit rate 0.8% among 300,000;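 active means Every replicate reaches about 75%, or at least half do and their mean reaches it too, limit read from the data; inconclusive means At least half of replicates reach the limit but their mean does not; inactive means Under half of replicates reach the limit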;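 further: higher means more ATP so stronger rescue from cytokine killing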
CSC inhib – cancer stem cell inhibition; cancer stem cell-like cells viability, luminescence; hit rate 1.1% among 300,000; AID 2717; inhibition, % at 7.5 µM; in the data active means inhibition above about 75%; inconclusive means no clear call, values can overlap the other calls; tested in HMLE shEcad cells
SKKanGAS inh – inhibitors of SKKanGAS S. pyogenes growth in kanamycin (SK-promoter or general growth effect) | inhibition, % at 7.5 µM | AID 1662 | BacTiter-Glo, 6 h | hit rate 1.3% among 300,000;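 active means mean replicate score, as percent of positive control median, at least 50; inconclusive means mean below 50 but one replicate at or above 50; inactive means mean and every replicate below 50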;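 further: strain carries kanamycin resistance gene driven by streptokinase promoter and grows in 40 µg/ml kanamycin; loss of luminescence reflects streptokinase promoter inhibition or plain growth inhibition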
Mdm2-MdmX conf – human Mdm2/MdmX binding inhibition, confirmed; shares compounds with Mdm2-MdmX inh; luminescent assay; inhibition, % at 8 µM; hit rate 55% among 10,000; in the data active means inhibition above about 40%
FLuc counter – full-length luciferase inhibition in Mdm2/MdmX counter-screen. shares compounds with Mdm2-MdmX inh. SaOS-2 full-length luciferase counterscreen, luminescence. inhibition, % at 8 µM. hit rate 77% among 6,200;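 active means mean inhibition at 8 µM reaching about 37%, which flags the compound as non-specific, limit read from the data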;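 further: p53-null SaOS-2 cells with luciferase driven by a doxycycline-inducible promoter; compound on cells about two nights before reading with doxycycline added after day one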
Large screens that a line does not name were inactive (follow-up assays come after a bar, where shown).

CCN(c1ccccc1)S(=O)(=O)c1ccc(OC)c(NC(=O)CN2C(=O)NC(C)(C)C2=O)c1	none (no result: Calb FLC, CSC inhib, SKKanGAS inh)
CCCCn1c(NC(=S)Nc2ccccc2)nc2ccccc21	Mdm2-MdmX inh 58 (no result: CSC inhib) | Mdm2-MdmX conf inactive | FLuc counter 94
COc1ccc(-c2oc3ncn(CCN4CCOCC4)c(=N)c3c2-c2ccc(OC)cc2)cc1	Mdm2-MdmX inh 57 | Mdm2-MdmX conf inactive | FLuc counter 49
O=S(=O)(c1ccc2oc(=S)[nH]c2c1)N1CCOCC1	none (no result: Calb FLC, SKKanGAS inh)
O=S(Cc1ccc(Br)cc1)Cc1nnc(SCc2ccc(Cl)cc2)n1-c1ccccc1 (configuration not stated)	Mdm2-MdmX inh 50 | Mdm2-MdmX conf inactive | FLuc counter 70
CN(C)C(=O)N1CCN(C(=O)c2ccccc2Sc2ccccc2C#N)CC1	Mdm2-MdmX inh 53 | Mdm2-MdmX conf inactive
CCCC(=O)NC(c1ccc(OC)cc1)c1ccc2cccnc2c1O (configuration not stated)	Mdm2-MdmX inh 82, Calb FLC 102, Beta apoptosis 97, CSC inhib 119 | Mdm2-MdmX conf 78 | FLuc counter 50
Nc1cc(N)cc(C(=O)Nc2ccc3c(c2)C(=O)NC3=O)c1	none (no result: Calb FLC)
CC(=O)NC(c1cc(Cl)c2ccccc2c1O)C(C)C (configuration not stated)	none (no result: Calb FLC, SKKanGAS inh)
COC(=O)CSc1nc2ccc(NC(=O)CSc3nnnn3Cc3ccccc3)cc2s1	Mdm2-MdmX inh 94 | Mdm2-MdmX conf inactive

Screening results: PubChem, several laboratories
